Screens as filed in PubChem.
Only some compounds are listed: those with a hit (about 1.3% of all), similar ones and a draw of the others.
MBNL1 CUG block = blocks human MBNL1 binding to CUG repeat RNA; Q9NR56; TR-FRET MBNL1-His/biotin-(CUG)12 binding, 665/545 ratio; Potency, µM (highest dose often 57.5 µM), without a hit: at the top dose activity change, negative = inhibition, most hits filed as inhibitors; 0.036% of 280,000 active; AID 2675; active means well fitted inhibition curve with a large enough effect in the signal ratio, with a control signal flat, not every such curve was filed as active; inconclusive means small, poorly fitted or top-dose-only effect, or effect the other way, or a change in a side signal; inactive means no such curve, though single readings can be large or run the other way; the % refers to the signal ratio; further: potency means the concentration at half of the fitted maximal effect; on the % scale 0 is the no-effect control and ±100 the full control effect
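His-tagged MBNL1 binding to biotinylated (CUG)12 RNA was measured by TR-FRET using terbium anti-His antibody (0.055 ng/ul final) and streptavidin-XL665 (5 nM final). Compounds were titrated 92 nM to 58 uM; 60 min at room temperature.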
TRPV1 agonist = agonists of human vanilloid receptor 1 (TRPV1); Q8NER1; TRPV1-expressing cells, Fluo-8 calcium influx, agonist mode; activation, % at 8.33 µM; 0.19% of 320,000 active; in the data active means activation above about 80%; inconclusive means between about 30% and that limit; further: 0% is about no effect
Target sequence (Q8NER1 whole entry, looked up): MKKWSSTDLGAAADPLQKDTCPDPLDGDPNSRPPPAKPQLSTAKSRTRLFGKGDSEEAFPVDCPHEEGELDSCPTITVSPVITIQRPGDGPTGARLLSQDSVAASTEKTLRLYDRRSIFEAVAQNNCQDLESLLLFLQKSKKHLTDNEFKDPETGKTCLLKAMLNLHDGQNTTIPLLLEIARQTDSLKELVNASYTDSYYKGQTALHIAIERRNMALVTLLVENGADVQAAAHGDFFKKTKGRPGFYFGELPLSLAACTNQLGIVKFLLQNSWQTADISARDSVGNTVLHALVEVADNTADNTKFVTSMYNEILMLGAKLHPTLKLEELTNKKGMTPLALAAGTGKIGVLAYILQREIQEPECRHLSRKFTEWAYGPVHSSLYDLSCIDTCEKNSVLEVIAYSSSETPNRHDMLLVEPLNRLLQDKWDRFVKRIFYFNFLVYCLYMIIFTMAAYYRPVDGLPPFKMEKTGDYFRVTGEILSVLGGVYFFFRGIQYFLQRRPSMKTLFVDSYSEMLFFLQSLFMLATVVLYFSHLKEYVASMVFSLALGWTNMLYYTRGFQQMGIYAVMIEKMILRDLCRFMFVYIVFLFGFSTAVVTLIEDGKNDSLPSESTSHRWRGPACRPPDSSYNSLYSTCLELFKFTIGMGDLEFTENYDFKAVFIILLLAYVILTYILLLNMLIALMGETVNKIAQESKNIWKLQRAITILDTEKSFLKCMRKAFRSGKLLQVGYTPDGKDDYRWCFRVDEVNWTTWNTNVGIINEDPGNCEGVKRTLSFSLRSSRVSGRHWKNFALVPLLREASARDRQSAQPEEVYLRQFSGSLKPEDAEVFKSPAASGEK
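TRPV1-expressing cells were cultured overnight at 35.5C and loaded with Fluo-8 calcium dye for 40 to 90 min at room temperature. After a 10 s baseline, compound was added and calcium influx was read kinetically for 3 min (ex 480/em 520 nm).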
KCNH2 WT inh = KCNH2 (human, wildtype) channel inhibition; U2OS, BacMam KCNH2, thallium flux FluxOr; active compounds read low; activity change, % at 1.84 µM; 0.37% of 340,000 active;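 active means maximum activity change below -70%; inconclusive means maximum activity change between -70% and -50%; inactive means maximum activity change above -50%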; further: on the % scale 0 is the no-effect control and ±100 the full control effect
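U2OS cells transduced with wild-type KCNH2 virus are loaded with FluxOr dye for 45 min, and thallium flux is measured in kinetic reads before and after stimulation buffer. Rate constants are normalized to DMSO controls.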
KCNH2 3.1 block = inhibitors of human KCNH2 3.1 potassium channel isoform; U2OS KCNH2 3.1, thallium flux FluxOr; active compounds read low; activity change, % (tested at about 1.8 µM); 0.95% of 340,000 active; AID 720553;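 active means maximum activity change below -70%; inconclusive means maximum activity change from -70% to -50%; inactive means maximum activity change above -50%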;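 further: thallium influx rate constant from kinetic fluorescence after stimulation buffer; on the % scale 0 is the no-effect control and ±100 the full control effect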
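Virally transduced U2OS (3.1 isoform, 4 h infection in dark at RT) → overnight 37 C → FluxOr + Red40 in HBSS/HEPES, 45 min → stimulation buffer, 2 min kinetic read → rate constant vs DMSO controls.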
TRPV1 PAM = enhances activation of the human vanilloid receptor TRPV1; Q8NER1; TRPV1-expressing cells, Fluo-8 calcium influx, capsaicin EC20 potentiation; potentiation, % at 8.33 µM; 0.02% of 320,000 active; AID 540277; in the data active means potentiation above about 80%; inconclusive means between about 30% and that limit; further: 0% is about no effect
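Cells expressing TRPV1 were dye-loaded with Fluo-8 and read kinetically: 10 s baseline, 3 min after compound (agonist portion), then 2 min after EC20 capsaicin (allosteric enhancer portion). Calcium-bound dye fluorescence at 480/520 nm.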
* hit, by the source's call; i = inactive; ? = inconclusive; · = no result shown.

SMILES	MBNL1 CUG block	TRPV1 agonist	KCNH2 WT inh	KCNH2 3.1 block	TRPV1 PAM
Cc1ccc(-n2ncc3c2CCCC3NC(=O)c2csnn2)cc1C (configuration not stated)	6.0%	?	-89.3*	7.4	-4.7
O=C(/C=C/c1ccc(Cl)c(Cl)c1)Nc1cccnc1	·	·	-4.5	-1.6	·
CCOC(=O)C1CCCN(CC(O)COC(c2ccccc2)c2ccccc2)C1 (configuration not stated)	-1.3%	1.1	-76.9*	-96.2*	-14.4
CSc1ccccc1NC(=O)CN(C)CC(=O)Nc1cc(C)ccc1C	4.8%	7.9	i	-75.6*	-1.1
O=C(NCC1CCCO1)C(=O)N/N=C/c1ccc(O)c(Cl)c1 (configuration not stated)	·	0.8	-225.2*	-38.1	-11.0
COCCN(C/C=C/c1ccccc1)C/C=C/c1ccccc1	-7.7%	23.2	29.4	-78.6*	-20.2
COc1ccc(-c2nc3ccc(C)cn3c2NCc2ccccc2)cc1SC1CCCCC1	·	?	-8.7	-21.2	?
COc1ccc([C@@H]2C[C@H]3[C@@H](CN2S(=O)(=O)c2ccccc2)C(=O)C[C@@H](c2cccc4ccccc24)N3S(=O)(=O)c2ccc(C)cc2)cc1	·	·	-4.1	-5.0	·
CCOc1ccc(N(CC(=O)NCc2ccc(OC)cc2)S(C)(=O)=O)cc1	-3.9%	4.7	-0.4	-77.0*	-7.2
COc1ccc(-c2cc(C(=O)Nc3cc(Cl)ccc3OC)no2)cc1	1.0%	-0.3	-8.6	-8.8	-5.3
COc1cccc(NC(=O)N(C)C[C@H]2Oc3cc(Br)ccc3S(=O)(=O)N([C@H](C)CO)C[C@H]2C)c1	·	·	2.5	13.0	·
COc1ccc(CN2C(=O)c3ccccc3C2C(=O)NC2CCCCCC2)c(OC)c1 (configuration not stated)	1.0%	23.0	·	2.7	-6.4
COc1ccc(C2c3[nH]c4ccccc4c3C[C@H]3C(=O)N(C4CCN(Cc5ccccc5)CC4)CC(=O)N23)cc1OC (some centres not stated)	-0.2%	-1.4	-17.8	?	-4.3
C=CCn1c(SCC(=O)N2N=C(c3ccco3)CC2c2ccco2)nnc1-c1ccncc1 (configuration not stated)	4.5%	-3.5	-22.8	5.5	2.9
Cn1c2c(c(=O)n(C)c1=O)C(c1ccccc1Cl)C(C#N)=C(N)O2 (configuration not stated)	-6.0%	-1.5	-0.1	-104.7*	13.9
CCOc1ccc(NS(=O)(=O)c2cc3c4c(c2)C(C)C(=O)N4CCC3)cc1 (configuration not stated)	-3.6%	1.0	-4.1	-9.0	-1.5
O=C(CN(Cc1ccco1)S(=O)(=O)c1ccccc1)N/N=C/c1ccccc1C(=O)O	9.1%	-4.1	-2.4	-103.8*	23.5
Nc1ccc(CSc2ccc(Cl)cc2)cc1	·	-1.0	5.5	5.5	-0.4
COc1ccc(C(=O)Nc2ccc(C(=O)O)cc2NC(=O)c2ccc(OC)cc2)cc1	-1.3%	-1.8	-12.3	-9.1	7.0
O=C(Nc1ccc(C(=O)O)cc1)/C(=C\C=C\c1ccccc1)NC(=O)c1ccccc1Br	?	-11.8	0.6	-6.1	10.3
COc1ccc(-c2nc(CS(=O)(=O)CC(=O)NCc3ccc(F)cc3)c(C)o2)cc1	-0.4%	23.3	2.2	0.5	-14.8
O=C(CCl)N1CCN2C(=O)c3ccccc3C12c1ccc(Cl)cc1 (configuration not stated)	-6.4%	1.9	-5.1	3.2	1.0
CCC(=O)Nc1ccc2c(c1)ncn2-c1ccc(C)cc1	-2.7%	-0.1	-15.2	1.7	3.0
CCC(C)Sc1cc(-c2nc3ccccn3c2NC2CCCCC2)ccc1OC (configuration not stated)	·	0.4	3.3	-149.5*	-11.6
O=C(NC1CCCC1)C(c1ccccc1)N(C(=O)c1csnn1)c1ccccc1F (configuration not stated)	-1.0%	8.3	-2.0	7.9	-1.2
SMILES	MBNL1 CUG block	TRPV1 agonist	KCNH2 WT inh	KCNH2 3.1 block	TRPV1 PAM
Cc1ccc(C(=O)N2CCN(c3ccc(NC(=O)COc4ccccc4C)cc3)CC2)cc1	-9.7%	-5.4	-133.6*	-95.1*	4.4
CN(C)CCNC(=O)/C(=C/c1ccc(-c2ccc(Cl)cc2Cl)o1)NC(=O)c1ccccc1	·	13.9	-0.7	?	13.5
O=C(CCCOc1ccccc1)Nc1ccc(Cl)cn1	-3.0%	?	0.3	-104.6*	-10.8
COc1ccc(NC(=O)c2cc(-c3ccccc3Cl)no2)cc1	-10.2%	?	-2.7	-14.6	-11.1
CCOC(=O)C1(CCc2ccccc2)CCN(Cc2ccc(O)cc2)CC1	-6.6%	26.1	-113.0*	-116.0*	-46.9
CCCC(c1nnnn1CCOC)N1CCN(c2nc3ccccc3s2)CC1 (configuration not stated)	·	-5.0	-5.2	-7.4	9.0
O=C(CCCCC(=O)NN=Cc1ccc(Cl)cc1)NN=Cc1ccc(Cl)cc1	·	·	3.1	-43.6	·
NS(=O)(=O)c1ccc(NC(=O)/C=C/c2cccs2)cc1	5.7%	?	-3.6	-6.9	-19.9
CCCn1c(N)c(C(=O)CN(C)CC(=O)Nc2ccc(C)cc2)c(=O)[nH]c1=O	·	1.7	-10.3	-28.2	22.4
CCOC(=O)C1(CC2CC2)CCN(Cc2ccc(OC)cc2F)CC1	?	2.4	16.8	-107.5*	-13.6
CCCC[C@@H](CNC)NC[C@H](Cc1ccc(O)cc1)NCCc1ccc(OCC)cc1	-7.9%	4.2	-24.4	-71.2*	9.8
CCN1CCN(c2ccc(S(=O)(=O)N3CCCCC3)cc2NC(=O)/C=C/c2ccc([N+](=O)[O-])cc2)CC1	·	-6.3	-43.3	-75.9*	-2.0
CC1CCCCN1CCCNC(=O)C1CCN(c2nnc(-n3cccc3)s2)CC1 (configuration not stated)	1.7%	-0.9	23.5	-200.7*	?
Cn1c(-c2ccc3c(c2)OCO3)cnc1N	7.9%	-0.7	4.0	-74.8*	-0.7
COc1ccc(C(=O)OCc2c(-c3ccccc3)ncc3ccccc23)cc1	·	·	-12.3	-70.0*	·
O=C(NCCNC(=O)c1ccccc1Br)c1cccnc1	3.8%	-2.1	4.6	·	-4.0
O=[N+]([O-])c1ccc(N2CCN(Cc3ccc4c(c3)OCO4)CC2)nc1	?	2.4	21.1	-10.9	-19.5
CCCn1c(N2CCN(C(=O)Nc3ccccc3)CC2)nc2ccccc21	-3.6%	?	10.2	-104.7*	3.5
COc1ccc(CCNC(=O)C2CC3Cn4c(nc5cc(Cl)c(Cl)cc54)C3N2C)cc1 (configuration not stated)	3.3%	0.0	-252.1*	-13.3	6.6
COc1ccc(Nc2nc(N)nc(CN3CCC(Cc4ccccc4)CC3)n2)cc1	-2.8%	2.2	-40.6	-116.0*	0.8
Cc1ccc(Cl)cc1NC(=O)C(NS(=O)(=O)c1cccs1)c1ccccc1 (configuration not stated)	5.4%	4.4	-118.7*	-13.5	-3.0
CCCCN(C)C(=O)C1CCN(Cc2ccc(OCc3ccccc3)cc2)CC1	-5.4%	0.6	29.8	-74.5*	-5.2
C=CCN1C(c2ccccc2)=CS/C1=C(\C#N)c1nnc2n1CCCCC2	?	-1.4	-2.1	-17.5	9.6
CCOC(=O)CC1COCCN1C(=O)CCc1nnc(-c2ccsc2)o1 (configuration not stated)	-13.6%	0.3	1.5	-2.2	-0.1
O=C(NCCc1ccc(Cl)cc1)c1cc(-c2ccccn2)nc2ccccc12	31.6%	2.4	-10.7	16.0	2.9
